Laboratory results as given in the supplement of paper PMC8253809.
Values joined by “and” are separate entries in the source; they are usually repeats but may differ in a detail not shown here. Identical values can stand only once.

These molecules were tested on DIPGX37 (H3.3 K27M diffuse intrinsic pontine glioma line) (assay: growth inhibition (% activity, log2 RLU normalised to DMSO / staurosporine); higher = more growth inhibition). Details: 33 µM.
Summary of the method: (§1)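 For each approved drug, the growth-inhibition value is the replicate median of per-plate normalised CellTiter-Glo data. Luminescence was log2-transformed and expressed as % activity between solvent and positive control wells. Drugs were applied in triplicate at a single final concentration of about 33 μM for 7 days at 37 °C, 5% CO2 to pHGG cell lines and H9-derived neural stem cells.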

| SMILES | growth inhibition |
| --- | --- |
| N=C(N)c1ccc(OCCCCCOc2ccc(C(=N)N)cc2)cc1 | -2.71% |
| Cc1c(-c2ccccc2)oc2c(C(=O)OCCN3CCCCC3)cccc2c1=O | -1.55% |
| O=P(O)(O)C(Cl)(Cl)P(=O)(O)O | -0.716% |
| CCOC(=O)c1c(CSc2ccccc2)n(C)c2cc(Br)c(O)c(CN(C)C)c12 | -1.13% |
| O=C(O)c1cc(=O)c2ccccc2o1 | -0.128% |
| O=C(Nc1cccc2c(=O)cc(-c3nnn[nH]3)oc12)c1ccc(OCCCCc2ccccc2)cc1 | 2.86% |
| CC(C(=O)O)c1cccc(Oc2ccccc2)c1 (stereo not drawn) | 4.27% and 0.295% |
| CC(C[N+](C)(C)C)OC(N)=O (stereo not drawn) | 0.0509% |
| CC1(C)O[C@@H]2C[C@H]3[C@@H]4C[C@H](F)C5=CC(=O)C=C[C@]5(C)[C@@]4(F)[C@@H](O)C[C@]3(C)[C@]2(C(=O)CO)O1 | 6.05% |
| CC(=O)OCC(=O)[C@@]1(O)CC[C@H]2[C@@H]3CCC4=CC(=O)CC[C@]4(C)[C@H]3C(=O)C[C@@]21C | -1.7% |
| C[C@@]12C[C@@]3(O)O[C@@H](O1)[C@]1(COC(=O)c4ccccc4)[C@H]3C[C@@]12O[C@@H]1O[C@H](CO)[C@@H](O)[C@H](O)[C@H]1O | 0.987% |
| Cc1ccc(-n2[nH]c(C)c(N=Nc3cccc(-c4cccc(C(=O)O)c4)c3O)c2=O)cc1C | -1.98% |
| CCOC(=O)c1ccc(C#Cc2ccc3c(c2)C(C)(C)CCS3)nc1 | -0.285% |
| CN1C(C(=O)Nc2ccccn2)=C(O)c2sc(Cl)cc2S1(=O)=O | -0.653% |
| CC[C@H]1OC(=O)[C@H](C)[C@@H](O[C@H]2C[C@@](C)(OC)[C@@H](O)[C@H](C)O2)[C@H](C)[C@@H](O[C@@H]2O[C@H](C)C[C@H](N(C)C)[C@H]2O)[C@](C)(O)C[C@@H](C)C(=O)[C@H](C)[C@@H](O)[C@]1(C)O | -2.96% |
| Clc1ccccc1CN1CCc2sccc2C1 | 3.08% |
| CC(C)OC(=O)C(C)(C)Oc1ccc(C(=O)c2ccc(Cl)cc2)cc1 | 2.12% |
| Clc1ccc(C(c2ccccc2Cl)C(Cl)Cl)cc1 (stereo not drawn) | -1.47% |
| C=CCNC(N)=S | 0.393% |
| Clc1cccc(Cl)c1NC1=NCCN1 | -3.42% |

| SMILES | growth inhibition |
| --- | --- |
| CC(C)(C)CC(C)(C)c1ccc(OCCOCC[N+](C)(C)Cc2ccccc2)cc1 | 71.8% |
| CN(C)CCCN1c2ccccc2CCc2ccc(Cl)cc21 | 0.768% |
| O=C(NCCN1CCOCC1)c1ccc(Cl)cc1 | -0.588% |
| Cc1onc(-c2c(Cl)cccc2Cl)c1C(=O)N[C@@H]1C(=O)N2[C@@H]1SC(C)(C)[C@@H]2C(=O)O | 1.6% |
| C[C@](N)(Cc1ccc(O)c(O)c1)C(=O)O | 1.72% |
| CN(C)CCCC1(c2ccc(F)cc2)OCc2cc(C#N)ccc21 (stereo not drawn) | 3.31% |
| CNCCC(Oc1ccc(C(F)(F)F)cc1)c1ccccc1 (stereo not drawn) | 2.62% |
| O=C([O-])C(O)[C@H](O)[C@@H](O)[C@H](O)[C@H](O)CO.O=C([O-])C(O)[C@H](O)[C@@H](O)[C@H](O)[C@H](O)CO.[Ca+2] (stereo partly drawn) | 4.54% |
| Cc1c(C(=O)NN2CCCCC2)nn(-c2ccc(Cl)cc2Cl)c1-c1ccc(Cl)cc1 | -0.227% |
| CC(=O)N1CCN(c2ccc(OCC3COC(Cn4ccnc4)(c4ccc(Cl)cc4Cl)O3)cc2)CC1 (stereo not drawn) | 1.48% |
| CC(C)(Oc1ccc(CCNC(=O)c2ccc(Cl)cc2)cc1)C(=O)O | 2.31% |
| O=C1[C@@H]2[C@H]3CC[C@H](C3)[C@@H]2C(=O)N1C[C@@H]1CCCC[C@H]1CN1CCN(c2nsc3ccccc23)CC1 | 0.212% |
| CC(C)(Oc1ccc(Cl)cc1)C(=O)O | 1.37% |
| Cc1cc(C)nc(NS(=O)(=O)c2ccc(N)cc2)n1 | 0.0741% |
| Cc1cnc(NC(=O)C2=C(O)c3ccccc3S(=O)(=O)N2C)s1 | 2.24% |
| CNC(=O)c1ccc(N2C(=S)N(c3ccc(C#N)c(C(F)(F)F)c3)C(=O)C2(C)C)cc1F | -0.457% |
| COc1cc2c(cc1Cc1cccc(Cl)c1F)c(=O)c(C(=O)O)cn2[C@H](CO)C(C)C | 1.4% |
| C=C1CC[C@H](O)C/C1=C/C=C1\CCC[C@]2(C)[C@@H]([C@H](C)/C=C/[C@H](C)C(C)C)CC[C@@H]12 | 5.04% |
| CC(C)(C)c1ccc(C(O)CCCN2CCC(C(O)(c3ccccc3)c3ccccc3)CC2)cc1 (stereo not drawn) | -0.074% |

What follows are molecules tested on DIPGX7 (H3.3 K27M diffuse intrinsic pontine glioma line) in the same assay as above. Details: 33 µM.
Summary of the method: as §1

| SMILES | growth inhibition |
| --- | --- |
| N=C(N)c1ccc(OCCCCCOc2ccc(C(=N)N)cc2)cc1 | 16.9% |
| Cc1c(-c2ccccc2)oc2c(C(=O)OCCN3CCCCC3)cccc2c1=O | 0.152% |
| O=P(O)(O)C(Cl)(Cl)P(=O)(O)O | 0.292% |
| CCOC(=O)c1c(CSc2ccccc2)n(C)c2cc(Br)c(O)c(CN(C)C)c12 | 3.04% |
| O=C(O)c1cc(=O)c2ccccc2o1 | 0.253% |
| O=C(Nc1cccc2c(=O)cc(-c3nnn[nH]3)oc12)c1ccc(OCCCCc2ccccc2)cc1 | 2.31% |
| CC(C(=O)O)c1cccc(Oc2ccccc2)c1 (stereo not drawn) | 0.905% and -1.45% |
| CC(C[N+](C)(C)C)OC(N)=O (stereo not drawn) | -1.77% |
| CC1(C)O[C@@H]2C[C@H]3[C@@H]4C[C@H](F)C5=CC(=O)C=C[C@]5(C)[C@@]4(F)[C@@H](O)C[C@]3(C)[C@]2(C(=O)CO)O1 | 2.96% |
| CC(=O)OCC(=O)[C@@]1(O)CC[C@H]2[C@@H]3CCC4=CC(=O)CC[C@]4(C)[C@H]3C(=O)C[C@@]21C | -1.09% |
| C[C@@]12C[C@@]3(O)O[C@@H](O1)[C@]1(COC(=O)c4ccccc4)[C@H]3C[C@@]12O[C@@H]1O[C@H](CO)[C@@H](O)[C@H](O)[C@H]1O | -0.876% |
| Cc1ccc(-n2[nH]c(C)c(N=Nc3cccc(-c4cccc(C(=O)O)c4)c3O)c2=O)cc1C | 0.213% |
| CCOC(=O)c1ccc(C#Cc2ccc3c(c2)C(C)(C)CCS3)nc1 | 6.1% |
| CN1C(C(=O)Nc2ccccn2)=C(O)c2sc(Cl)cc2S1(=O)=O | -2.4% |
| CC[C@H]1OC(=O)[C@H](C)[C@@H](O[C@H]2C[C@@](C)(OC)[C@@H](O)[C@H](C)O2)[C@H](C)[C@@H](O[C@@H]2O[C@H](C)C[C@H](N(C)C)[C@H]2O)[C@](C)(O)C[C@@H](C)C(=O)[C@H](C)[C@@H](O)[C@]1(C)O | 0.845% |
| Clc1ccccc1CN1CCc2sccc2C1 | 2.39% |
| CC(C)OC(=O)C(C)(C)Oc1ccc(C(=O)c2ccc(Cl)cc2)cc1 | 2.17% |
| Clc1ccc(C(c2ccccc2Cl)C(Cl)Cl)cc1 (stereo not drawn) | -1.72% |
| C=CCNC(N)=S | -0.932% |
| Clc1cccc(Cl)c1NC1=NCCN1 | 1.12% |

| SMILES | growth inhibition |
| --- | --- |
| CC(C)(C)CC(C)(C)c1ccc(OCCOCC[N+](C)(C)Cc2ccccc2)cc1 | 69% |
| CN(C)CCCN1c2ccccc2CCc2ccc(Cl)cc21 | 0.947% |
| O=C(NCCN1CCOCC1)c1ccc(Cl)cc1 | -0.129% |
| Cc1onc(-c2c(Cl)cccc2Cl)c1C(=O)N[C@@H]1C(=O)N2[C@@H]1SC(C)(C)[C@@H]2C(=O)O | 0.879% |
| C[C@](N)(Cc1ccc(O)c(O)c1)C(=O)O | -0.426% |
| CN(C)CCCC1(c2ccc(F)cc2)OCc2cc(C#N)ccc21 (stereo not drawn) | 3.03% |
| CNCCC(Oc1ccc(C(F)(F)F)cc1)c1ccccc1 (stereo not drawn) | 1.4% |
| O=C([O-])C(O)[C@H](O)[C@@H](O)[C@H](O)[C@H](O)CO.O=C([O-])C(O)[C@H](O)[C@@H](O)[C@H](O)[C@H](O)CO.[Ca+2] (stereo partly drawn) | 2.65% |
| Cc1c(C(=O)NN2CCCCC2)nn(-c2ccc(Cl)cc2Cl)c1-c1ccc(Cl)cc1 | 1.25% |
| CC(=O)N1CCN(c2ccc(OCC3COC(Cn4ccnc4)(c4ccc(Cl)cc4Cl)O3)cc2)CC1 (stereo not drawn) | 11.2% |
| CC(C)(Oc1ccc(CCNC(=O)c2ccc(Cl)cc2)cc1)C(=O)O | 1.05% |
| O=C1[C@@H]2[C@H]3CC[C@H](C3)[C@@H]2C(=O)N1C[C@@H]1CCCC[C@H]1CN1CCN(c2nsc3ccccc23)CC1 | 1.18% |
| CC(C)(Oc1ccc(Cl)cc1)C(=O)O | -0.722% |
| Cc1cc(C)nc(NS(=O)(=O)c2ccc(N)cc2)n1 | -1.22% |
| Cc1cnc(NC(=O)C2=C(O)c3ccccc3S(=O)(=O)N2C)s1 | -0.44% |
| CNC(=O)c1ccc(N2C(=S)N(c3ccc(C#N)c(C(F)(F)F)c3)C(=O)C2(C)C)cc1F | 1.36% |
| COc1cc2c(cc1Cc1cccc(Cl)c1F)c(=O)c(C(=O)O)cn2[C@H](CO)C(C)C | 3.52% |
| C=C1CC[C@H](O)C/C1=C/C=C1\CCC[C@]2(C)[C@@H]([C@H](C)/C=C/[C@H](C)C(C)C)CC[C@@H]12 | 5.34% |
| CC(C)(C)c1ccc(C(O)CCCN2CCC(C(O)(c3ccccc3)c3ccccc3)CC2)cc1 (stereo not drawn) | 0.488% |
